In PubChem BioAssay (EPA / NIEHS):
Activity calls are given as the source filed them. The calls were made as follows: active = hit-call score of the fitted dose curve at least 0.9, where 1 is the maximum; inactive = score below 0.9.

Tests used:
[1] = ATG_CRE_CIS: Attagene CIS-FACTORIAL HepG2 Assay for human cAMP Responsive Element (CRE) binding protein 3 (AID 2282926); details: HepG2 CRE cis-reporter, Attagene multiplexed mRNA; actives raise or lower the signal
Summary of the method: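 Assay format: transient reporter transfection of HepG2, 24 h treatment, total RNA isolation with DNase I step. Reporter abundance read by fluorescence after PCR and capillary separation; DMSO-normalised gain or loss fitting.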

[2] = target: CCAAT/enhancer-binding protein beta (Homo sapiens) (UniProt P17676); experiment: ATG_C_EBP_CIS: Attagene CIS-FACTORIAL HepG2 Assay for human CCAAT/Enhancer Binding Protein (C/EBP) beta (AID 2282927); details: HepG2 Attagene cis-factorial transcription factor reporter; actives raise or lower the signal
Sequence of CCAAT/enhancer-binding protein beta (Homo sapiens) (P17676 whole entry, looked up): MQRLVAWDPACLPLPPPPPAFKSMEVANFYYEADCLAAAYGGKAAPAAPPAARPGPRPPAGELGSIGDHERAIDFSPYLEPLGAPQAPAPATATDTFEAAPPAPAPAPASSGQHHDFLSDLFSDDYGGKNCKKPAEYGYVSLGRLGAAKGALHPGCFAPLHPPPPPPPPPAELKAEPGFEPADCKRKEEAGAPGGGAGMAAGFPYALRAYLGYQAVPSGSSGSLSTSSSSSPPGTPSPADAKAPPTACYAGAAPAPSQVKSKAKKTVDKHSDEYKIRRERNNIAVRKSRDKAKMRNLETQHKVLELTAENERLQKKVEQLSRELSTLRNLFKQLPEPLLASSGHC
Summary of the method: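 HepG2 transiently transfected with multiplexed reporter units under cis-regulatory promoters reporting endogenous C/EBPb activity. After 24 h exposure, reporter mRNA assayed by RT-PCR, fluorescent labelling, HpaI digestion and capillary electrophoresis; bidirectional fitting versus DMSO.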

[3] = ATG_CMV_CIS: Attagene CIS-FACTORIAL HepG2 Assay for human CMV (Internal Marker) (AID 2282928); details: HepG2 CMV promoter reporter, transcription factor profiling; actives raise or lower the signal;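 also: endpoint acts as a background internal control marker rather than a target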
Summary of the method: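 Bidirectional fits against DMSO are applied to reporter mRNA, read by RT-PCR with capillary electrophoresis, from HepG2 cells exposed 24 h. The endpoint serves as an internal CMV background marker within the cis-factorial reporter panel.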

[4] = ATG_DR4_LXR_CIS: Attagene CIS-FACTORIAL HepG2 Assay for human Liver X Receptor (LXR), DR4 submotif (AID 2282929); details: HepG2 Attagene DR4 cis-reporter, mRNA transcription; actives raise or lower the signal
Summary of the method: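 HepG2, transient MRTU transfection, cis-element (DR4) promoter; 24 h compound exposure; total RNA → oligo(dT) RT → PCR → 6-FAM primer extension → HpaI cut → CE. Gain/loss vs DMSO, bidirectional fit.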

[5] = target: Aryl hydrocarbon receptor (Homo sapiens) (UniProt P35869); experiment: ATG_Ahr_CIS: Attagene CIS-FACTORIAL HepG2 Assay for human Aryl Hydrocarbon Receptor (Ahr) (AID 2282930); details: HepG2 AhR cis-factorial reporter transcription; actives raise or lower the signal
Sequence of Aryl hydrocarbon receptor (Homo sapiens) (P35869 whole entry, looked up): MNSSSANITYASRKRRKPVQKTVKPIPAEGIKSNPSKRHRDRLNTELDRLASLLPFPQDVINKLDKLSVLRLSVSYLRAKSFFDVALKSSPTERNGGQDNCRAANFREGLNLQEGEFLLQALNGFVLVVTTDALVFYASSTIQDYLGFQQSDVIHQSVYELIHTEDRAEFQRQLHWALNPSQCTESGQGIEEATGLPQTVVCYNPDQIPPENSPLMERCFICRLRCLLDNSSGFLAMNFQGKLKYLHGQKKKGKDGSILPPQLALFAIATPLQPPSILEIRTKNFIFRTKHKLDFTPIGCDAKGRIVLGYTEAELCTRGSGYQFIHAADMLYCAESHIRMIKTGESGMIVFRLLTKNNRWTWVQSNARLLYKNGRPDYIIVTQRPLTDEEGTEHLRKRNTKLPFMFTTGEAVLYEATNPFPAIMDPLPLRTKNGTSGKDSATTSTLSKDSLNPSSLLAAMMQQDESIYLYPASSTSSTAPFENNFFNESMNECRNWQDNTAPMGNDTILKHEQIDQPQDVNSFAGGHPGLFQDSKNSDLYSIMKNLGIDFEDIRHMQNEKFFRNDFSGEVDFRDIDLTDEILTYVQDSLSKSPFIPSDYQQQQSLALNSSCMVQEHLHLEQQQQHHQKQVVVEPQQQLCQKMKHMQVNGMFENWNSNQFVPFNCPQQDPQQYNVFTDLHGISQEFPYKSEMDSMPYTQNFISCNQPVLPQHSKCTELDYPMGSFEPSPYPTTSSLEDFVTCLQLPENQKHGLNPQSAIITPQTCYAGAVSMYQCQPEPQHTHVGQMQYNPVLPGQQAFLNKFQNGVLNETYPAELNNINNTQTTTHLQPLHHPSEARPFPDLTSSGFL
Summary of the method: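 HepG2 cells transiently transfected with cis-element-driven multiplexed reporter units; endogenous AhR activity read as reporter mRNA 24 h after dosing, via RT-PCR, 6-FAM labelling, HpaI digestion and capillary electrophoresis. Bidirectional fit relative to DMSO.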

[6] = ATG_AP_1_CIS: Attagene CIS-FACTORIAL HepG2 Assay for human Activator Protein 1 (AP-1) (AID 2282931); details: HepG2 Attagene cis-factorial AP-1 reporter mRNA; actives raise or lower the signal
Summary of the method: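 Transient MRTU transfection of HepG2 → 24 h chemical treatment → RNA isolation, RT-PCR, 6-FAM labelling, HpaI digest → capillary electrophoresis. Fit: bidirectional, DMSO negative control.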

[7] = ATG_AP_2_CIS: Attagene CIS-FACTORIAL HepG2 Assay for human Activator Protein 2 (AP-2) (AID 2282932); details: HepG2 AP-2 cis-reporter, Attagene transcription factor profiling; actives raise or lower the signal
Summary of the method: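 Liver-derived HepG2 line, cis-reporter system measuring endogenous factors; 24 h dosing; reporter mRNA detected by fluorescent RT-PCR and capillary electrophoresis.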

[8] = ATG_BRE_CIS: Attagene CIS-FACTORIAL HepG2 Assay for human Bone Morphogenetic Protein (BMP) Response Element (BRE) (AID 2282933); details: HepG2 BMP response element reporter, Attagene transcription factor profiling; actives raise or lower the signal
Summary of the method: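 Fluorescence-labelled reporter cDNA fragments, separated by capillary electrophoresis, gave the signal for this component of a 52-readout multiplex. HepG2 cells were transfected, exposed to chemicals for 24 h, and compared with DMSO using bidirectional fitting.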

[9] = target: Transcription factor E2F1 (Homo sapiens) (UniProt Q01094); experiment: ATG_E2F_CIS: Attagene CIS-FACTORIAL HepG2 Assay for human E2F Transcription Factor 1 (AID 2282935); details: HepG2 Attagene cis-reporter, E2F reporter RNA transcripts; actives raise or lower the signal
Sequence of Transcription factor E2F1 (Homo sapiens) (Q01094 whole entry, looked up): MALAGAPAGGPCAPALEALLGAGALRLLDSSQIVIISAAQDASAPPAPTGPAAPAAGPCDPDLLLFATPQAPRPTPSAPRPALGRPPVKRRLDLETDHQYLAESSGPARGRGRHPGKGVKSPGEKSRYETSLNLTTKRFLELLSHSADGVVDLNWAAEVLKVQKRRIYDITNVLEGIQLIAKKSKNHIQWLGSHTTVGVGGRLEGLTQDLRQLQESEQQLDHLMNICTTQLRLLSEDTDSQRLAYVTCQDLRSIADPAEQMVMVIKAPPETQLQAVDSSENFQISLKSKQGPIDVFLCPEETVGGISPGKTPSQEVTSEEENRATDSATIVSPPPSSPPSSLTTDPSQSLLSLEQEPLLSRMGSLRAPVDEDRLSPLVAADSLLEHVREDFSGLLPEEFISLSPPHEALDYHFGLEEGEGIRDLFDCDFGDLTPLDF
Summary of the method: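 Liver-derived HepG2 cells expressing transfected promoter-driven reporter units received test chemical for 24 hours. Signal gains or losses were fitted bidirectionally against DMSO.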

[10] = ATG_E_Box_CIS: Attagene CIS-FACTORIAL HepG2 Assay for human Enhancer Box (E-box) (AID 2282936); details: HepG2 E-box cis-reporter transcription, actives raise or lower the signal
Summary of the method: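 In this cell-based setup, HepG2 cells bearing transfected promoter-driven reporter units were exposed to chemicals for 24 h; reporter transcripts were amplified, 6-FAM-labelled, cut with HpaI and sized by capillary electrophoresis.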

[11] = ATG_M_61_CIS: Attagene CIS-FACTORIAL HepG2 Assay for M61 Transcription Factor (Internal Marker) (AID 2282937); details: HepG2 Attagene CIS-FACTORIAL M61 internal marker reporter; actives raise or lower the signal
Summary of the method: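 Human liver HepG2, transient MRTU transfection (cis promoter elements), 24 h compound. Total RNA → oligo(dT) RT → PCR → FAM label → HpaI → CE. Internal background marker; bidirectional fitting, DMSO = baseline.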

[12] = ATG_EGR_CIS: Attagene CIS-FACTORIAL HepG2 Assay for human Early Growth Response 1 (EGR1) (AID 2282938); details: HepG2 Attagene CIS-FACTORIAL EGR reporter mRNA; actives raise or lower the signal
Summary of the method: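 Transient transfection of human HepG2 with multiple cis-regulated reporter units, chemical exposure 24 h, total RNA isolated. Reverse transcription, PCR, fluorescent labelling and capillary electrophoresis quantify reporter transcripts; activity fitted bidirectionally against DMSO.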

[13] = ATG_M_19_CIS: Attagene CIS-FACTORIAL HepG2 Assay for M19 Transcription Factor (Internal Marker) (AID 2282939); details: HepG2 Attagene CIS-FACTORIAL M19 internal marker reporter; actives raise or lower the signal
Summary of the method: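 HepG2, MRTU transient transfection, 24 h dosing. Total RNA → RT-PCR → 6-FAM primer extension → HpaI digest → CE fluorescence. Bidirectional curve fit, DMSO negative control.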

[14] = ATG_ERE_CIS: Attagene CIS-FACTORIAL HepG2 Assay for Estrogen Response Element (ERE) (AID 2282940); details: HepG2 ERE cis-reporter, Attagene RNA transcript; actives raise or lower the signal
Summary of the method: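 After a 24 h chemical treatment, RNA from reporter-transfected HepG2 cells is reverse-transcribed, PCR-amplified and fluorescently labelled. Fragments separated by capillary electrophoresis give reporter signal; DMSO serves as negative control.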

[15] = ATG_Ets_CIS: Attagene CIS-FACTORIAL HepG2 Assay for human Erythroblast Transformation Specific (ETS) (AID 2282941); details: HepG2 ETS cis-reporter transcription, actives raise or lower the signal
Summary of the method: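 Endogenous transcription factor activity read as reporter mRNA via RT-PCR and capillary electrophoresis, with gain or loss fitted bidirectionally against DMSO. Human HepG2 liver cells, transiently transfected CIS reporter constructs, 24 h exposure.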

[16] = target: Hepatocyte nuclear factor 3-beta (Homo sapiens) (UniProt Q9Y261); experiment: ATG_FoxA2_CIS: Attagene CIS-FACTORIAL HepG2 Assay for human Forkhead box A2 (FOXA2) (AID 2282942); details: HepG2 cis-reporter transcription factor activity, 24 h; actives raise or lower the signal
Sequence of Hepatocyte nuclear factor 3-beta (Homo sapiens) (Q9Y261 whole entry, looked up): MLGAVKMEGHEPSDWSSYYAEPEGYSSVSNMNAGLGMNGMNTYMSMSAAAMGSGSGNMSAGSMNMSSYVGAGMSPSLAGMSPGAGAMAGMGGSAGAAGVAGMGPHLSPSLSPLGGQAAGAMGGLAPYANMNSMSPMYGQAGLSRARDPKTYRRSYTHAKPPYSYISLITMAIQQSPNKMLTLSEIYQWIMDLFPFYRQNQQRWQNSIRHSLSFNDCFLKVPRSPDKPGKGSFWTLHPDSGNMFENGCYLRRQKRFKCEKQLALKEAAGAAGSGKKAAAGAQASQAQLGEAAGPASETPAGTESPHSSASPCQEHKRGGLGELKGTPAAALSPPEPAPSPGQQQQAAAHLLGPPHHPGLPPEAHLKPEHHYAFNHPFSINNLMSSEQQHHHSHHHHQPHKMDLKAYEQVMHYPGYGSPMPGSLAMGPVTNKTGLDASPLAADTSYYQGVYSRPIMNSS
Summary of the method: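 Transient MRTU transfection of HepG2 liver cells; 24 h treatment; total RNA → oligo(dT) RT → PCR → FAM primer extension → HpaI cut → CE. Bidirectional fit vs DMSO.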

[17] = ATG_FoxO_CIS: Attagene CIS-FACTORIAL HepG2 Assay for human Forkhead box O (FoxO) (AID 2282943); details: HepG2 Attagene cis-reporter, FoxO element, mRNA; actives raise or lower the signal
Summary of the method: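 HepG2 cells transiently transfected with cis-element-driven reporter units report endogenous FoxO activity. After 24 h chemical exposure, reporter mRNA quantified by RT-PCR, fluorescent labeling, HpaI digestion and capillary electrophoresis; bidirectional fit versus DMSO.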

[18] = ATG_GATA_CIS: Attagene CIS-FACTORIAL HepG2 Assay for human GATA Binding Protein (AID 2282944); details: HepG2 GATA cis-element reporter, Attagene multiplex mRNA; actives raise or lower the signal
Summary of the method: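 Cells: HepG2, transiently transfected with cis-regulated reporter transcription units. Exposure: 24 h. Detection: RT-PCR plus capillary electrophoresis of FAM-labeled fragments. Analysis: bidirectional, DMSO as baseline.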

[19] = ATG_GLI_CIS: Attagene CIS-FACTORIAL HepG2 Assay for human Zinc Finger Protein GLI1 (AID 2282945); details: HepG2, Attagene cis-factorial reporter mRNA, GLI element; actives raise or lower the signal
Summary of the method: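 Transiently transfected HepG2 cells report endogenous transcription factor activity via cis-element-driven reporter units. After 24 h compound exposure, reporter mRNA was measured by RT-PCR with capillary electrophoresis; bidirectional fitting against DMSO baseline.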

Measured: AC50

CCCCCCCCC
active: [14] 63.2 µM
inactive: all other assays above

CCCC(C)C=O (stereo not drawn)
inactive: all assays above

CCCCCCCCCOC(C)=O
not listed: [17]
inactive: all other assays above

CC(=O)OCCOC(C)=O
not listed: [18]
inactive: all other assays above

O=C1c2ccccc2C(=O)N1SC1CCCCC1
inactive: [1] | [2] | [3] | [9] | [10] | [11] | [16] | [19]
active: [4] 170 µM | [5] 26.9 µM | [6] 84.5 µM | [7] 129 µM | [8] 75.1 µM | [12] 65.6 µM | [13] 186 µM | [14] 66.4 µM | [15] 159 µM | [17] 172 µM | [18] 144 µM

Cc1ccc2n[nH]nc2c1
active: [5] 16.3 µM
not listed: [15]
inactive: all other assays above

O=C(O)CCSCCC(=O)O
not listed: [17]
inactive: all other assays above

CC(C)c1cccc(O)c1
active: [14] 104 µM
inactive: all other assays above
